# Assays:
# Experiment in all cases: DAPPL (digital affinity profiling via proximity ligation, sequencing); 10 mM Tris-HCl pH 7.5, 50 mM NaCl, 1 mM DTT, 4% glycerol, room temperature, 30 min; GST-TFs on glutathione beads, 16-mer random dsDNA library, 0.1% formaldehyde crosslink after washing; high values mean tight binding
# Conditions in all cases: protein: recombinant; tags: N-terminal GST; dsDNA, one strand shown
# FLI1 = target: T1, FLI1 (Homo sapiens, UniProt Q01543 1-452)
# T1 sequence: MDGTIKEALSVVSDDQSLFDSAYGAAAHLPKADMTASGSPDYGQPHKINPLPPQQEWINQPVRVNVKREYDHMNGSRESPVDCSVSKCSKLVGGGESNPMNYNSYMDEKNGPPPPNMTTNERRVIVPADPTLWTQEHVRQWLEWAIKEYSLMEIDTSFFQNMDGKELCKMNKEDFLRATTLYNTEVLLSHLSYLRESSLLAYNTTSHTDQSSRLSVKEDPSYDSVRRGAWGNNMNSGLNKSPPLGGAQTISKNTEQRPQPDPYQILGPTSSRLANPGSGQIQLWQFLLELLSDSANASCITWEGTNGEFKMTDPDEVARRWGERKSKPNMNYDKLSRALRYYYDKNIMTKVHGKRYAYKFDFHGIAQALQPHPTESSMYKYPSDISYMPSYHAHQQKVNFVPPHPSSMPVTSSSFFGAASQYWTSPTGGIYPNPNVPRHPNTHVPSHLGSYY
# Summary of the method: (§1)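 Pools were built from human transcription factors expressed in yeast as GST fusions, captured on glutathione beads and DNA-barcoded, along with a tag-only sample. Incubation with 200 nmole of a 16-mer random double-stranded DNA library lasted 30 min at room temperature in Tris/NaCl/DTT/glycerol buffer, and was followed by washing, 0.1% formaldehyde crosslinking, proximity ligation, PCR amplification and Illumina NextSeq500 sequencing. Binding signal is the quotient of each hexamer's read frequency for a factor and its frequency for the tag-only sample.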
# ELK1 = target: T2, ELK1 (Homo sapiens, UniProt P19419 1-428)
# T2 sequence: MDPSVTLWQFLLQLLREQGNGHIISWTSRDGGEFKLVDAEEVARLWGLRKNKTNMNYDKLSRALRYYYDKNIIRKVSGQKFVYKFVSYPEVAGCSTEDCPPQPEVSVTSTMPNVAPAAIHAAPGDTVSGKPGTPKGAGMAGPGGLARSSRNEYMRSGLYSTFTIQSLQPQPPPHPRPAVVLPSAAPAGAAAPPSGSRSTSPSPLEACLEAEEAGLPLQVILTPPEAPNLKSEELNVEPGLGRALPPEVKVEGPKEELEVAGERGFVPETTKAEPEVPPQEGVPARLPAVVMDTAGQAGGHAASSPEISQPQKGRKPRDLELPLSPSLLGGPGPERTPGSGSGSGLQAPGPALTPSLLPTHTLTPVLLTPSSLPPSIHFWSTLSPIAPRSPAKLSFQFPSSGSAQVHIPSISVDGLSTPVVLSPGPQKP
# Summary of the method: as §1
# GABPA = target: T3, GABPA (Homo sapiens, UniProt Q06546 1-454)
# T3 sequence: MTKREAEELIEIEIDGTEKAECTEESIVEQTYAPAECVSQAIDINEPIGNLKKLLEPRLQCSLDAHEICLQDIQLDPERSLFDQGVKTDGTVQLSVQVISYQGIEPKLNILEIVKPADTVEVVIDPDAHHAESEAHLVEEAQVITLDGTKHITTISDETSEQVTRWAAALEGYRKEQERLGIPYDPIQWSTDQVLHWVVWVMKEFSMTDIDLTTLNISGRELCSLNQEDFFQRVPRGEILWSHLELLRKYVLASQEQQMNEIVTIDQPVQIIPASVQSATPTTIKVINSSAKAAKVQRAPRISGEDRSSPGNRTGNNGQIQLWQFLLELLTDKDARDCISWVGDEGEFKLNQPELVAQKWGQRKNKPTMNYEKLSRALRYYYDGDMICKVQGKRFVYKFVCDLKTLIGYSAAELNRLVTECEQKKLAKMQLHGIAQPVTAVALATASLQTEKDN
# Summary of the method: as §1
# ERG = target: T4, ERG (Homo sapiens, UniProt P11308 1-479)
# T4 sequence: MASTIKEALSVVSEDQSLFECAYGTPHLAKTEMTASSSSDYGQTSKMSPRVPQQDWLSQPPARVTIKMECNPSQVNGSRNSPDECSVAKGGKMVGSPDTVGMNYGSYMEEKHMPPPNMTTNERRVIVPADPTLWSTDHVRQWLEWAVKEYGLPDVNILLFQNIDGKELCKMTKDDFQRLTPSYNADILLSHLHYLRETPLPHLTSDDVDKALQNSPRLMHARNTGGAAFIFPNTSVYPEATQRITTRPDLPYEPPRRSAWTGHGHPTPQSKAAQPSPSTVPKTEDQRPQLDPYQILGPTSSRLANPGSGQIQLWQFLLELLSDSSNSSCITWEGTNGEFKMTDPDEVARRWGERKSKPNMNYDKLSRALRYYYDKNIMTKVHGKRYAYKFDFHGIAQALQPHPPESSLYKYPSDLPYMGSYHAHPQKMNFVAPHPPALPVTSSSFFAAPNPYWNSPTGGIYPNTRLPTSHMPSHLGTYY
# Summary of the method: as §1
# ELF1 = ELF1 (Homo sapiens, UniProt P32519 1-619)
# Summary of the method: as §1
# EHF = target: T5, EHF (Homo sapiens, UniProt Q9NZC4 1-300)
# T5 sequence: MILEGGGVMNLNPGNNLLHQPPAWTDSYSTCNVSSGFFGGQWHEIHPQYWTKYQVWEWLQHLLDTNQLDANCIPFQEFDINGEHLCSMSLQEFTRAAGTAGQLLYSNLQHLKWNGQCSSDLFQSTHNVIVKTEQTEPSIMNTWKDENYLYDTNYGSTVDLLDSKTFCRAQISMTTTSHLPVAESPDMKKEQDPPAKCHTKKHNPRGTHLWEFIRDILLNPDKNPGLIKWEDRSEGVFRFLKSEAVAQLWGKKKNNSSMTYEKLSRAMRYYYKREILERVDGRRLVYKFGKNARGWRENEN
# Summary of the method: as §1
# SPI1 = SPI1 (Homo sapiens, UniProt P17947 1-270)
# Summary of the method: as §1
# SPIB = SPIB (Homo sapiens, UniProt Q01892 1-262)
# Summary of the method: as §1
# FEV = target: T6, FEV (Homo sapiens, UniProt Q99581 1-238)
# T6 sequence: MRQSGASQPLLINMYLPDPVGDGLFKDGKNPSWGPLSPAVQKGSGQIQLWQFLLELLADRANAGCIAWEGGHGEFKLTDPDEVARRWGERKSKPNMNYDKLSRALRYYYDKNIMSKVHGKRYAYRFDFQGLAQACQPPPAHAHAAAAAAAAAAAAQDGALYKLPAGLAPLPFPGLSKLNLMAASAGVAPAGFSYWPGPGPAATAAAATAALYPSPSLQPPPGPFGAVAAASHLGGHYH
# Summary of the method: as §1
# ETV5 = ETV5 (Homo sapiens, UniProt P41161 1-510)
# Summary of the method: as §1
# ELF4 = ELF4 (Homo sapiens, UniProt Q99607 1-663)
# Summary of the method: as §1
# ETV2 = target: T7, ETV2 (Homo sapiens, UniProt O00321 1-342)
# T7 sequence: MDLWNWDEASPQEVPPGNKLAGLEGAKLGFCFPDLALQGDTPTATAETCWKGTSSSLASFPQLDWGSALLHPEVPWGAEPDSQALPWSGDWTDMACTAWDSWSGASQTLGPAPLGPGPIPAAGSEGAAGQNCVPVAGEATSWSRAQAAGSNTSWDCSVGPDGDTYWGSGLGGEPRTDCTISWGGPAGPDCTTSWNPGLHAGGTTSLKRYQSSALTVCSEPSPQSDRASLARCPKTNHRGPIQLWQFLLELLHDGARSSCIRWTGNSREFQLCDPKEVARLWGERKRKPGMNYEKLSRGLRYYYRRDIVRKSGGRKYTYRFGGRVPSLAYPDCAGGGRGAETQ
# Summary of the method: as §1
# ELF3 = target: T8, ELF3 (Homo sapiens, UniProt P78545 1-371)
# T8 sequence: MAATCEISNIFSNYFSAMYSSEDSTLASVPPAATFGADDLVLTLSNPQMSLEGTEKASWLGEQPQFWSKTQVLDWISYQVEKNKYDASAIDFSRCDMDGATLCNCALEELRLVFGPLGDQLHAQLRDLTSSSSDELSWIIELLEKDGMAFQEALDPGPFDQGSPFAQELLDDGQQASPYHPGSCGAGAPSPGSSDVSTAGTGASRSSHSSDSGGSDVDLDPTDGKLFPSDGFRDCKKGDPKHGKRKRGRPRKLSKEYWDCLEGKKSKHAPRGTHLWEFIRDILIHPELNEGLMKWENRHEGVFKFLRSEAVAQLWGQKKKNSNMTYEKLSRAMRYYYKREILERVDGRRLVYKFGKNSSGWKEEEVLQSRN
# Summary of the method: as §1
# ERF = target: T9, ERF (Homo sapiens, UniProt P50548 1-548)
# T9 sequence: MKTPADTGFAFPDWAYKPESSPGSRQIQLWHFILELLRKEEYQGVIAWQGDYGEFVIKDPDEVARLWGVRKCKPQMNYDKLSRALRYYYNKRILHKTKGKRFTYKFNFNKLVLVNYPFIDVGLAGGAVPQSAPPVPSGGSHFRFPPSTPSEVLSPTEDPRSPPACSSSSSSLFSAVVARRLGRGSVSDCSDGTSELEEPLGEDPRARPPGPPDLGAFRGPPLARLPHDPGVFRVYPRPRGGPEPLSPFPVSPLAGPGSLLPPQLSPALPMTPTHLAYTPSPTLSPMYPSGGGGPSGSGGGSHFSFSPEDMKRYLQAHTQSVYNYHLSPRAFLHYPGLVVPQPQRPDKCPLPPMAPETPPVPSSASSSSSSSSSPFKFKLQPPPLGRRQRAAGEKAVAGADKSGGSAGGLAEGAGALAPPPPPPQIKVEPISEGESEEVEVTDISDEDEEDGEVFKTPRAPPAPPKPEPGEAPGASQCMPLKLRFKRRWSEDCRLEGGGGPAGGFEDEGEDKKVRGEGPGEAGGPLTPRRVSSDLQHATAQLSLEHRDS
# Summary of the method: as §1
# ETV3L = target: T10, ETV3L (Homo sapiens, UniProt Q6ZN32 1-361)
# T10 sequence: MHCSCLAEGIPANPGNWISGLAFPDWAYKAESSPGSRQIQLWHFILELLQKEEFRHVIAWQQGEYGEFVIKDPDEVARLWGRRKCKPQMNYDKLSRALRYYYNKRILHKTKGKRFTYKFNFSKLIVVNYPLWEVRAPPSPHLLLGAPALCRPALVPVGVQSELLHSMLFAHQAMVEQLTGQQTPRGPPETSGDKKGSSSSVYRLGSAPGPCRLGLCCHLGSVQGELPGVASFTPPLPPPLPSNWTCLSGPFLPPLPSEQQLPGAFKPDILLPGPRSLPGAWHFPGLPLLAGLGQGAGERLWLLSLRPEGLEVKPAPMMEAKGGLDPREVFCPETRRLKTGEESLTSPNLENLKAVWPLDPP
# Summary of the method: as §1
# ETS2 = target: T11, ETS2 (Homo sapiens, UniProt P15036 1-469)
# T11 sequence: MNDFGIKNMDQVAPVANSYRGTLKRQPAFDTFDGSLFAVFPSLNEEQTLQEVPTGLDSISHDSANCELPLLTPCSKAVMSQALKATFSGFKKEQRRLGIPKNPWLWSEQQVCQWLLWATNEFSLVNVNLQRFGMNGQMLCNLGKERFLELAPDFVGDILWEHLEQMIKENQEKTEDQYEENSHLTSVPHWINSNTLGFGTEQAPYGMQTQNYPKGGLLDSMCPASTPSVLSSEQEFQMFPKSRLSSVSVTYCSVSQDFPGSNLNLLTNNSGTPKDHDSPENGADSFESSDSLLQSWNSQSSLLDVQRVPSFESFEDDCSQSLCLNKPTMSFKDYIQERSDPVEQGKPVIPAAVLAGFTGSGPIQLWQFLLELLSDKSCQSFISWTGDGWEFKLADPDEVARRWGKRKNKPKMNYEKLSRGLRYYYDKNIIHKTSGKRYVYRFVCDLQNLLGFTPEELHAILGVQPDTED
# Summary of the method: as §1
# ETV7 = target: T12, ETV7 (Homo sapiens, UniProt Q9Y603 1-341)
# T12 sequence: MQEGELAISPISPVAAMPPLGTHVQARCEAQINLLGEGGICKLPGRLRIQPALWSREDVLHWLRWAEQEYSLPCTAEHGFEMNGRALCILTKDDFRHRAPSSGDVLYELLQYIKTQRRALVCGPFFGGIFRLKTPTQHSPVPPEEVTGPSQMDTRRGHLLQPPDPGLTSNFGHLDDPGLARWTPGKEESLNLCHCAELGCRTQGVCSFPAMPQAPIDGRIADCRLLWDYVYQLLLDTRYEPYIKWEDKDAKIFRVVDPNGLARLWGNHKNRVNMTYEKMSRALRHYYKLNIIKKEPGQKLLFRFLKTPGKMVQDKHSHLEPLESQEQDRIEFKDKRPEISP
# Summary of the method: as §1
# ETV3 = target: T13, ETV3 (Homo sapiens, UniProt P41162-2 1-143)
# T13 sequence: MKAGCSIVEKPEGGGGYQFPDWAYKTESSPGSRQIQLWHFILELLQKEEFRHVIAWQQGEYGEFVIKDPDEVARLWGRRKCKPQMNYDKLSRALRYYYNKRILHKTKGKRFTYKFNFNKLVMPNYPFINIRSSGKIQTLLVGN
# Summary of the method: as §1
# ETV6 = ETV6 (Homo sapiens, UniProt P41212 1-452)
# Summary of the method: as §1
# Sequence of SPIB (Q01892 whole entry): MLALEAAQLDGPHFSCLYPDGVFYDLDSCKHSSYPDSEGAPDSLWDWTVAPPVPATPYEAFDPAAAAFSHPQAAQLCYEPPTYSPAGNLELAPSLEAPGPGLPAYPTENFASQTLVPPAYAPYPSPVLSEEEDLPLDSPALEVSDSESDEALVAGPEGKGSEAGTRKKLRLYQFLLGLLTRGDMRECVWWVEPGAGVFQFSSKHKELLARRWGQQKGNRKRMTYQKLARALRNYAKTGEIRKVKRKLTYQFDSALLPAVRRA
# Sequence of ELF4 (Q99607 whole entry): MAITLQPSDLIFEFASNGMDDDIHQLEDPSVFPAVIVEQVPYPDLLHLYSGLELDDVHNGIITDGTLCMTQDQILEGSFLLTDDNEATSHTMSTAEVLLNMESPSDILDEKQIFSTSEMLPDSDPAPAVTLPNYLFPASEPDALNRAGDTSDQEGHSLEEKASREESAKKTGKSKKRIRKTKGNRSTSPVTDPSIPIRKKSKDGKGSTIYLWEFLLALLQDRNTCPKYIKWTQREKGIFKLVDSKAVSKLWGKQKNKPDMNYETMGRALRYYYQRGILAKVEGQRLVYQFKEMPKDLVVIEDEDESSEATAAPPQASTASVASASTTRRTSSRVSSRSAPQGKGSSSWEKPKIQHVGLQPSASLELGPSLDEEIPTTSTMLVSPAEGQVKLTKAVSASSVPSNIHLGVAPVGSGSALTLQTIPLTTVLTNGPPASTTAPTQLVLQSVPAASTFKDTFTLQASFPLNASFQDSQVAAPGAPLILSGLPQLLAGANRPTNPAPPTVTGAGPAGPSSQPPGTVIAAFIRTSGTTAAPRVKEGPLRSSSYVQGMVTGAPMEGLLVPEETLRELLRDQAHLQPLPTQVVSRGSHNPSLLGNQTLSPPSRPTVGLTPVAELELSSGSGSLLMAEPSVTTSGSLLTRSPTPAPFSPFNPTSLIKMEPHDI
# Sequence of ETV5 (P41161 whole entry): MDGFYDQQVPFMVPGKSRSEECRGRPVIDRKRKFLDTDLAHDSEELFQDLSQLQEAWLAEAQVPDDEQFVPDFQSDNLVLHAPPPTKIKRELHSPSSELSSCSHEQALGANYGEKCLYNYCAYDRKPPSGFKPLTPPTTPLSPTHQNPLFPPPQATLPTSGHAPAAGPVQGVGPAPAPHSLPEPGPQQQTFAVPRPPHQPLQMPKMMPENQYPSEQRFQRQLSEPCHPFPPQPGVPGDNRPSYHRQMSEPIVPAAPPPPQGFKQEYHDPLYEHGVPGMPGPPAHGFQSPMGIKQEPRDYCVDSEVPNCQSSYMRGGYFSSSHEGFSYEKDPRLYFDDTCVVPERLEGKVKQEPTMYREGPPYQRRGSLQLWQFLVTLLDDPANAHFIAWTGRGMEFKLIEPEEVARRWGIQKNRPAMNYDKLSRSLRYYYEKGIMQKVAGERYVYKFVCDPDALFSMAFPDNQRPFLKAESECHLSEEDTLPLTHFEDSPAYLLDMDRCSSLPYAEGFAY
# Sequence of ETV6 (P41212 whole entry): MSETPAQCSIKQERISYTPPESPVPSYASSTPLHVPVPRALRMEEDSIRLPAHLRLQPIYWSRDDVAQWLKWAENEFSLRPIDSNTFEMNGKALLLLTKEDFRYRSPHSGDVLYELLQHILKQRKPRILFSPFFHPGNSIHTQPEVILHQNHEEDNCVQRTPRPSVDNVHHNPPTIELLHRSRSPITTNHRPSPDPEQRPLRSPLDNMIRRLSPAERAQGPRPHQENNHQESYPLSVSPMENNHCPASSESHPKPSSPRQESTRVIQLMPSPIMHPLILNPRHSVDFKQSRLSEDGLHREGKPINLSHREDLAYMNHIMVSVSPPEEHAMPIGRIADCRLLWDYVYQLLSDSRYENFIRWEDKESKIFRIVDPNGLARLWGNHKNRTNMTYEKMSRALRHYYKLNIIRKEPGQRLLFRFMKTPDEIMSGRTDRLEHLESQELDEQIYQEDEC
# Sequence of ELF1 (P32519 whole entry): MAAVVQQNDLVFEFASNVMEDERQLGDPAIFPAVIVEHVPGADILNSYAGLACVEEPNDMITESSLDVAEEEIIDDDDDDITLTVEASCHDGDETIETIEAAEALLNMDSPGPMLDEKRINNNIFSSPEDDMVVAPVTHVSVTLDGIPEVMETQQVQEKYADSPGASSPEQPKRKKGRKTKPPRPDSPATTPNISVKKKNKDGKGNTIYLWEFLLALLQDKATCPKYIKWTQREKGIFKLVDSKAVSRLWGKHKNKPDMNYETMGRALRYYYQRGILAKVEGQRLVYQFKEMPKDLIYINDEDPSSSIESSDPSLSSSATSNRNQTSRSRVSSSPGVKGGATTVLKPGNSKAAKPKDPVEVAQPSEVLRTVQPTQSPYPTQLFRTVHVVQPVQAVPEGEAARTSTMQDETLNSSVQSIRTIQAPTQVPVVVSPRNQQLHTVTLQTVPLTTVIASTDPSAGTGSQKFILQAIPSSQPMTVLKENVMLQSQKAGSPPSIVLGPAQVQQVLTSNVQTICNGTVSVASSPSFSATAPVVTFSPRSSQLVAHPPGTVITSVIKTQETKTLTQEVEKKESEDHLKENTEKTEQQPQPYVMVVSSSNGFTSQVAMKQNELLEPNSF
sequence,measurement,setting,value
CATACC,binding signal,FLI1,"1.03 fold enrichment (6-mer frequency, TF over GST control)"
same,binding signal,ELK1,"1.06 fold enrichment (6-mer frequency, TF over GST control)"
same,binding signal,GABPA,"1.11 fold enrichment (6-mer frequency, TF over GST control)"
same,binding signal,ERG,"1.03 fold enrichment (6-mer frequency, TF over GST control)"
same,binding signal,ELF1,"1.09 fold enrichment (6-mer frequency, TF over GST control)"
same,binding signal,EHF,"1.1 fold enrichment (6-mer frequency, TF over GST control)"
same,binding signal,SPI1,"1.03 fold enrichment (6-mer frequency, TF over GST control)"
same,binding signal,SPIB,"1.04 fold enrichment (6-mer frequency, TF over GST control)"
same,binding signal,FEV,"1.07 fold enrichment (6-mer frequency, TF over GST control)"
same,binding signal,ETV5,"1.04 fold enrichment (6-mer frequency, TF over GST control)"
same,binding signal,ELF4,"1.1 fold enrichment (6-mer frequency, TF over GST control)"
same,binding signal,ETV2,"1.16 fold enrichment (6-mer frequency, TF over GST control)"
same,binding signal,ELF3,"1 fold enrichment (6-mer frequency, TF over GST control)"
same,binding signal,ERF,"1.03 fold enrichment (6-mer frequency, TF over GST control)"
same,binding signal,ETV3L,"1.17 fold enrichment (6-mer frequency, TF over GST control)"
same,binding signal,ETS2,"1.1 fold enrichment (6-mer frequency, TF over GST control)"
same,binding signal,ETV7,"1.03 fold enrichment (6-mer frequency, TF over GST control)"
same,binding signal,ETV3,"1.06 fold enrichment (6-mer frequency, TF over GST control)"
same,binding signal,ETV6,"1.01 fold enrichment (6-mer frequency, TF over GST control)"

# Reference: article PMC7862700, “An all-to-all approach to the identification of sequence-specific readers for epigenetic DNA modifications on cytosine”
